PAFAH1B2 inh: inhibitors of human PAFAH1B2; recombinant PAFAH1B2, FP-rhodamine activity probe, fluorescence polarization; hit rate 1.2% among 340,000; P68402; inhibition, % at 3.39 µM;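 active means inhibition above the mean of all tested compounds plus 3 SD, cut at about 24% in these data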;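 further: 0% = enzyme with DMSO and 100% = wells lacking PAFAH1B2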
Target sequence (P68402 whole entry, looked up): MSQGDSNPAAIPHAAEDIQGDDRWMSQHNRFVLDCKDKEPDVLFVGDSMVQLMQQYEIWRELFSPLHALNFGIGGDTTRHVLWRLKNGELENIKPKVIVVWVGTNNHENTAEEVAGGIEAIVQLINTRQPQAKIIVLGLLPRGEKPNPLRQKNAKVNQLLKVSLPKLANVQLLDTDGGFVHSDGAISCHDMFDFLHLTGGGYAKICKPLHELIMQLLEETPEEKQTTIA
Pemphigus Ab inh: blocks pemphigus antibody binding to human desmoglein-3; P32926; DSG3-coupled beads, scFv-anti-DSG3-GFP binding, flow cytometry; hits give low values; binding (percent of control), % at 10 µM; hit rate 0.48% among 310,000; AID 588358;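 active means binding more than 3 SD below its plate's average and above zero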;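 further: hits lower antibody fragment binding to DSG3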
M18AAP inhibitor: PfM18AAP enzyme inhibition; hit rate 1.2% among 290,000; AID 1822; inhibition, % at 7.35 µM; recombinant PfM18AAP, H-Glu-NHMec fluorogenic cleavage;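 active means inhibition above the campaign mean inhibition over all tested compounds plus 3 SD, cut at about 28% in these data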;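 further: 0% = plate median of test compound wells and 100% = 2 mM ZnCl2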
PAFAH2 FP inh: PAFAH2 (human) inhibition; Q99487; recombinant PAFAH2, FP-rhodamine activity probe, fluorescence polarization; inhibition, % at 3.39 µM; hit rate 0.99% among 340,000; AID 492956;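 active means inhibition above the mean over all tested compounds plus 3 SD, cut at about 30% in these data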;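 further: inhibitors block probe labeling of enzyme so polarization drops; 0% = enzyme with DMSO and 100% = wells lacking PAFAH2 protein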
pPAFAH FP inh: pPAFAH (human) enzyme inhibition. inhibition, % at 3.39 µM. AID 463082. Q13093. hit rate 1.5% among 330,000. recombinant pPAFAH, FP-rhodamine probe fluorescence polarization;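 active means inhibition above the mean inhibition across the screen plus 3 SD, cut at about 25% in these data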;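 further: inhibitors block binding of the rhodamine activity-based probe so polarization drops; 0% = enzyme with DMSO and 100% = wells lacking pPAFAH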
PAFAH1B3 FP inh: inhibitors of human PAFAH1B3 | Q15102 | recombinant PAFAH1B3, FP-rhodamine probe, fluorescence polarization | inhibition, % at 3.39 µM | hit rate 0.28% among 340,000 | AID 492972;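 active means inhibition above the screen-wide average of all tested compounds plus 3 SD, cut at about 25% in these data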;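 further: 0% = enzyme with DMSO only and 100% = wells lacking PAFAH1B3 protein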
Target sequence (Q15102 whole entry, looked up): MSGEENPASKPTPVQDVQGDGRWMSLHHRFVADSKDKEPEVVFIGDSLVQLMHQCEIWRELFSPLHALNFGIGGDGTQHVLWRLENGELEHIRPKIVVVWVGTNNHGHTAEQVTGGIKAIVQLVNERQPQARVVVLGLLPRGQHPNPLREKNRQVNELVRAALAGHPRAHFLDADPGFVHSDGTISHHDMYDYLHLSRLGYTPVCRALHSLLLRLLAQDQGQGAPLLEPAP
Active calls of the source: *. Shown are actives, neighbours in structure and some others; about 3.8% of the full set was active somewhere.

How did O=C(Cn1cnc2cc([N+](=O)[O-])ccc2c1=O)Nc1ccccc1-c1ccccc1 do in these assays?
PAFAH1B2 inh: 6.0; Pemphigus Ab inh: 99.1; M18AAP inhibitor: 1.0; PAFAH2 FP inh: -1.0; pPAFAH FP inh: 5.9; PAFAH1B3 FP inh: 10.7

What do the screens show for `O=C(CSc1nnc(-c2ccc(O)cc2)n1-c1ccccc1)CC(=O)Nc1ccccc1`?
PAFAH1B2 inh: 4.3; Pemphigus Ab inh: 118.4; M18AAP inhibitor: 32.8*; PAFAH2 FP inh: -3.6; pPAFAH FP inh: 13.7; PAFAH1B3 FP inh: 0.9

Results for COc1cccc(/C=N/NC(=O)CC(=O)NCCc2ccccc2)c1OC ?
PAFAH1B2 inh: 2.3; M18AAP inhibitor: -6.4; PAFAH2 FP inh: 1.6; pPAFAH FP inh: 3.4; PAFAH1B3 FP inh: 4.0

How did COc1cccc2c(=O)c3cccc(N)c3[nH]c12 do in these assays?
PAFAH1B2 inh: 0.1; Pemphigus Ab inh: 104.5; M18AAP inhibitor: 18.0; PAFAH2 FP inh: 9.8; pPAFAH FP inh: 30.9*; PAFAH1B3 FP inh: 11.5

How did Cn1nnc(NC(=O)CSc2ccc(Cl)cc2)n1 do in these assays?
PAFAH1B2 inh: 24.7*; Pemphigus Ab inh: 107.6; M18AAP inhibitor: 2.6; PAFAH2 FP inh: -7.8; pPAFAH FP inh: 3.4; PAFAH1B3 FP inh: -0.9

What do the screens show for `Cc1ccc(NC(=O)c2cc(S(=O)(=O)N3CCCC3)cn2C)cc1C`?
PAFAH1B2 inh: -0.7; Pemphigus Ab inh: 18.3*; M18AAP inhibitor: -4.0; PAFAH2 FP inh: -5.9; pPAFAH FP inh: -2.9; PAFAH1B3 FP inh: 2.9

Results for COc1ccc(C2=CC3=CC(=O)C(C)(O)C(=O)C3=CO2)cc1 (stereo unspecified) ?
pPAFAH FP inh: 38.0*

How did COc1ccc2nc3oc(C(=O)N4CCC(C(N)=O)CC4)cc3cc2c1 do in these assays?
PAFAH1B2 inh: -1.2; Pemphigus Ab inh: 92.8; M18AAP inhibitor: 2.4; PAFAH2 FP inh: 4.6; pPAFAH FP inh: 31.1*; PAFAH1B3 FP inh: 17.5

How did Cc1onc(-c2ccccc2)c1C(=O)NC(=S)NNC(=O)c1ccccc1O do in these assays?
PAFAH1B2 inh: 10.4; Pemphigus Ab inh: 98.0; M18AAP inhibitor: 9.5; PAFAH2 FP inh: 6.9; pPAFAH FP inh: 5.3; PAFAH1B3 FP inh: 20.1

How did C[C@H](CO)N1C[C@H](C)[C@@H](CN(C)CC2CC2)OCc2cnnn2CCCC1=O do in these assays?
Pemphigus Ab inh: 102.0

Results for CC1CCCN(S(=O)(=O)c2ccc(NC(=O)[C@@H]3CCCN3C(=O)c3cccs3)cc2)C1 (stereo partly specified) ?
PAFAH1B2 inh: 1.2; Pemphigus Ab inh: 98.0; PAFAH2 FP inh: -2.5; pPAFAH FP inh: 30.4*; PAFAH1B3 FP inh: 10.5

How did Cc1ccsc1CN(C)CC(=O)N(C)CC(=O)Nc1c(Cl)cccc1Cl do in these assays?
Pemphigus Ab inh: 97.0

Results for C/C(=N\Nc1ccc(C(=O)O)cc1)c1ccc2c(c1)Nc1ccccc1S2 ?
PAFAH1B2 inh: 8.2; Pemphigus Ab inh: 97.2; M18AAP inhibitor: 27.7; PAFAH2 FP inh: 24.9; pPAFAH FP inh: 33.6*; PAFAH1B3 FP inh: 25.6*

Results for COCCn1c(SCC(=O)Nc2ccc(F)cc2)nc2c(c1=O)SCC2 ?
Pemphigus Ab inh: 95.8

Results for Cc1ccc(O)c(NC(=O)CSc2n[nH]c(-c3ccccc3)n2)c1 ?
PAFAH1B2 inh: 4.3; Pemphigus Ab inh: 103.5; M18AAP inhibitor: 2.5; PAFAH2 FP inh: 5.9; pPAFAH FP inh: 7.5; PAFAH1B3 FP inh: 2.9

What do the screens show for `CC(=O)c1cccc(NC(=O)C(C)OC(=O)CCN=C2NS(=O)(=O)c3ccccc32)c1` (stereo unspecified)?
PAFAH1B2 inh: 105.7*; Pemphigus Ab inh: 110.1; PAFAH2 FP inh: 105.9*; pPAFAH FP inh: -7.2; PAFAH1B3 FP inh: 86.3*

Results for CC1(C)O[C@@H]2[C@H](O1)[C@@H](CO)O[C@H]2n1cnc2c(=O)[nH]cnc21 ?
PAFAH1B2 inh: 2.6; Pemphigus Ab inh: 104.8; PAFAH2 FP inh: -3.2; pPAFAH FP inh: -0.8; PAFAH1B3 FP inh: 4.2

How did COCC(C)N1CCC(Oc2ccc(C(=O)N3CCCC3)cc2)CC1 (stereo unspecified) do in these assays?
PAFAH1B2 inh: 9.6; Pemphigus Ab inh: 103.6; M18AAP inhibitor: 0.0; PAFAH2 FP inh: 6.9; pPAFAH FP inh: -0.7; PAFAH1B3 FP inh: -2.8

How did C/C=C/C(=O)OCC(=O)Nc1ccc(OC)c(OC)c1 do in these assays?
PAFAH1B2 inh: -1.9; M18AAP inhibitor: -4.5; PAFAH2 FP inh: 3.6; pPAFAH FP inh: 2.7; PAFAH1B3 FP inh: 6.2

How did O=C(CCCN1C(=O)/C(=C/c2ccccc2Cl)SC1=S)NNC(=O)c1ccccc1 do in these assays?
PAFAH1B2 inh: 0.4; Pemphigus Ab inh: 86.3; M18AAP inhibitor: 3.5; PAFAH2 FP inh: 3.7; pPAFAH FP inh: 32.1*; PAFAH1B3 FP inh: -1.5

What do the screens show for `Cc1cc(NC(=O)CSCC(=O)Nc2cc(C(F)(F)F)ccc2N2CCOCC2)no1`?
PAFAH1B2 inh: 25.6*; Pemphigus Ab inh: 105.3; PAFAH2 FP inh: -4.6; pPAFAH FP inh: 2.1; PAFAH1B3 FP inh: 1.2

What do the screens show for `Cc1cccc(N/N=C(\C#N)S(=O)(=O)C(C)(C)C)c1`?
PAFAH1B2 inh: 6.6; Pemphigus Ab inh: 108.9; M18AAP inhibitor: 3.7; PAFAH2 FP inh: -2.2; pPAFAH FP inh: 11.9; PAFAH1B3 FP inh: 3.1

What do the screens show for `COc1cccc(-c2nn(-c3ccc(C)cc3)cc2C(=O)N2CCN(C3CCS(=O)(=O)C3)CC2)c1` (stereo unspecified)?
PAFAH1B2 inh: 0.4; Pemphigus Ab inh: 110.8; PAFAH2 FP inh: -2.2; pPAFAH FP inh: -5.6; PAFAH1B3 FP inh: 0.7

Results for CC1CCN(S(=O)(=O)c2ccc(NC(=O)[C@@H]3CCCN3C(=O)c3cccs3)cc2)CC1 ?
PAFAH1B2 inh: 37.1*; PAFAH2 FP inh: 1.3; pPAFAH FP inh: 24.7*; PAFAH1B3 FP inh: -6.5

How did O=C(Oc1ccc(-c2ccccc2)cc1)c1ccco1 do in these assays?
PAFAH1B2 inh: 32.4*; Pemphigus Ab inh: 89.9; PAFAH2 FP inh: 6.0; PAFAH1B3 FP inh: 9.2

What do the screens show for `Cc1ccc(SCCC(=O)Nc2ccc(OCc3ccccc3)cc2)cc1`?
PAFAH1B2 inh: -0.3; Pemphigus Ab inh: 98.4; M18AAP inhibitor: -2.1; PAFAH2 FP inh: -0.7; pPAFAH FP inh: 6.4; PAFAH1B3 FP inh: -2.2

What do the screens show for `COc1ccccc1CNC(=O)N1CCN(S(=O)(=O)c2ccc(Cl)cc2)CC1`?
PAFAH1B2 inh: 29.8*; Pemphigus Ab inh: 116.6; M18AAP inhibitor: 0.2; PAFAH2 FP inh: -11.4; pPAFAH FP inh: 5.2; PAFAH1B3 FP inh: 4.1

How did COc1ccc(NC(=O)COC(=O)CC2CC3CCC2C3)c([N+](=O)[O-])c1 (stereo unspecified) do in these assays?
PAFAH1B2 inh: 7.3; Pemphigus Ab inh: 115.2; M18AAP inhibitor: -5.5; PAFAH2 FP inh: 53.9*; pPAFAH FP inh: 32.6*; PAFAH1B3 FP inh: 3.2

Results for CCOc1ccc(NC(=O)CCC(=O)NNC(=O)COc2ccc(C)cc2)cc1 ?
PAFAH1B2 inh: 6.1; Pemphigus Ab inh: 83.8*; M18AAP inhibitor: -10.3; PAFAH2 FP inh: 8.2; pPAFAH FP inh: 0.1; PAFAH1B3 FP inh: 9.7

What do the screens show for `O=C(NCc1cccnc1)NC(C(F)(F)F)C(F)(F)F`?
PAFAH1B2 inh: 5.3; Pemphigus Ab inh: 109.5; M18AAP inhibitor: 1.1; PAFAH2 FP inh: 5.9; pPAFAH FP inh: 3.6; PAFAH1B3 FP inh: 2.9

How did O=C(CCC(=O)NNC(=O)COc1ccc(Br)cc1Br)NCc1ccccc1 do in these assays?
Pemphigus Ab inh: 96.3; M18AAP inhibitor: -1.6; pPAFAH FP inh: 27.1*

Source: PubChem BioAssay (several laboratories)
